Reference: PubChem BioAssay (NCATS)
Inconclusive results are not listed. The source made the active and inactive calls. Unless noted, calls follow the shape of the dose curve; as a rule, active = well fitted curve in the direction sought with a large enough effect; inconclusive = small, poorly fitted or top-dose-only effect, or another doubt; inactive = no such curve, though single readings can be large; an effect the other way counts as inactive or inconclusive.

Experiments:
[1] = Confirmation and Secondary Assay for Modulators of Hemoglobin Beta Chain Splicing at IVS2 654 locus (AID 910); also: % of control where 0% means no effect
Procedure, shortened: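 HeLa cells stably carrying EGFP interrupted by mutant beta-globin IVS2-654 intron (CMV-driven) were treated with compound for 2 days at 37C; corrected splicing was scored as total peak GFP intensity per well (488 nm excitation, 500-520 nm emission).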

[2] = Cell Viability - LYMP2-001 (AID 921);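 also: cells exposed to compound for 24 h at 37 °C; nearly all actives have a fitted effect of over 70% in size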; also: potency is read from the fitted curve at half-maximal effect
Procedure, shortened: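 Steps: seed 2500 lymphoblastoid cells/well; 5 hr, 37 C; add compound; 24 hr, 37 C; CellTiter-Glo reagent, 30 min room temperature; read luminescence. Concentration-response modeled by Hill equation for AC50.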

[3] = Confirmation and Secondary Assay for Modulators of Hemoglobin Beta Chain Splicing at IVS2 705 locus (AID 930);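 also: HeLa cells stably expressing the EGFP-705 splicing reporter; GFP fluorescence per well restored by corrected splicing of the IVS2-705 intron in EGFP; series mostly up to about 46 µM; % of control where 0% means no effect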
Procedure, shortened: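 Read-out: total peak GFP fluorescence per well (488 nm excitation, 500-520 nm emission) by laser-scanning cytometry. Cells: HeLa EGFP-705 splicing reporter, 2 days compound exposure in Optimem/2% FCS.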

[4] = MultiTox-Fluor Cytotoxicity Assay - LYMP1-001 - Dead Cells (AID 946); also: potency is read from the fitted curve at half-maximal effect
Procedure, shortened: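 In this qHTS, 15 uM tetraoctylammonium bromide defined 100% and DMSO defined basal activity. Lymphoblastoid cells (LYMP1-001, 2500 per well) received compound for 16 hr at 37 C before a fluorogenic dead-cell substrate readout at 485/520 nm.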

[5] = Cell Viability - LYMP1-002 - Assay at 16 hr (AID 948); also: potency is read from the fitted curve at half-maximal effect
Procedure, shortened: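 Seed 2500 LYMP1-002 cells per well in complete medium and hold 5 hr at 37 C. Add compound across a concentration series and incubate 16 hr at 37 C. Add CellTiter-Glo, wait 30 min at room temperature, read luminescence.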

[6] = MultiTox-Fluor Cytotoxicity Assay - LYMP1-002 - Live Cells (AID 955);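 also: cells exposed to compound for 16 hours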; also: potency is read from the fitted curve at half-maximal effect
Procedure, shortened: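 In this qHTS viability format, lymphoblastoid cells (LYMP1-002, human) received compound for 16 hr at 37 C. Fluorogenic GF-AFC cleavage by viable cells was detected at 405/510 nm after 1 h at room temperature.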

[7] = MultiTox-Fluor Cytotoxicity Assay - LYMP1-002 - Dead Cells (AID 960); also: nearly all actives have a fitted effect of over 60% in size; also: potency is read from the fitted curve at half-maximal effect
Procedure, shortened: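 Concentration-dependent increases in membrane-leaked protease activity are quantified in LYMP1-002 cells after 16 hr treatment; values are normalized against DMSO and tetraoctylammonium bromide (15 uM) controls and AC50 derived by Hill modeling.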

[8] = MultiTox-Fluor Cytotoxicity Assay - LYMP1-003 - Dead Cells (AID 961); also: nearly all actives have a fitted effect of over 70% in size; also: potency is read from the fitted curve at half-maximal effect
Procedure, shortened: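 Acute toxicity is scored as increased dead-cell protease activity in human lymphoblastoid LYMP1-003 cells after 16 h compound exposure in complete culture medium. Activity is normalized to DMSO basal and 15 uM tetraoctylammonium bromide as full response.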

[9] = MultiTox-Fluor Cytotoxicity Assay - LYMP1-003 - Live Cells (AID 962);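 also: cells exposed to compound for 16 hours at 37 °C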; also: potency is read from the fitted curve at half-maximal effect
Procedure, shortened: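 Human lymphoblastoid line LYMP1-003 in complete culture medium, treated 16 hr with titrated compounds. Viable cells quantified via cell-permeant GF-AFC substrate fluorescence; AC50 derived by Hill fitting.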

[10] = MultiTox-Fluor Cytotoxicity Assay - LYMP1-001 - Live Cells (AID 947); also: potency is read from the fitted curve at half-maximal effect
[11] = target: Cytochrome P450 2C19 (Homo sapiens) (UniProt P33261); assay: qHTS Assay for Inhibitors and Substrates of Cytochrome P450 2C19 (AID 899); also: nearly all actives have a fitted effect of over 60% in size; also: potency is read from the fitted curve at half-maximal effect
Procedure, shortened: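 Human CYP2C19 (5nM) with Luciferin-H EGE at 10uM (its KM) in 50mM KPO4 was preincubated with compound for 10 min at 37C. NADPH regeneration started a 60 min 37C reaction. Luciferin was read by luminescence, normalized to 57uM ketoconazole.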

[12] = qHTS Assay for Identification of Small Molecule Agonists for Hypoxia Response Element Signaling Pathway (AID 914; active = well fitted activation curve with a large enough effect in the signal ratio, with a control signal flat, not every such curve was filed as active; the % refers to the signal ratio; also: % of control where 0% means no effect); settings: ME-180 (cervical carcinoma) HRE-bla reporter, beta-lactamase ratio, CoCl2, 17 h; stronger effect = higher value
Procedure, shortened: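 HRE-bla ME-180 cells, overnight plating in Opti-MEM with 0.5% dialyzed FBS; cpd titration + EC50 CoCl2, 17 h, 37 degrees Celsius; CCF4 2.5 h RT; 460/530 nm ratio; AC50.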

[13] = qHTS Assay for Identification of Small Molecule Agonists for Thrombopoietin (TPO) Signaling Pathway (AID 917); also: % is scaled to controls: 0 for no effect and ±100 for the full control effect
Procedure, shortened: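 Cell-based luciferase reporter screen. Mouse Ba/F3 line stably expressing human TPO receptor; IL-3 removed overnight before plating. Co-treatment with compound and EC50 TPO (26 pM), 24 hrs at 37 C, then luminescence.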

[14] = target: Muscarinic acetylcholine receptor M1 (Rattus norvegicus) (UniProt P08482); assay: qHTS Assay for Antagonists of Acetylcholine Muscarinic M1 Receptor: Measurement of IP-One Response (AID 944); also: nearly all actives have a fitted effect of over 75% in size
Procedure, shortened: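 Antagonism was measured as loss of carbachol-driven (EC80) IP1 accumulation in CHO cells carrying rat M1, using a homogeneous IP-One TR-FRET kit read at 620 and 665 nm.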

[15] = target: Pyruvate kinase PKM (Homo sapiens) (UniProt P14618); assay: qHTS Assay for Activators of Human Muscle Pyruvate Kinase (AID 954; active = well fitted curve in the direction sought with a large enough effect, not every such curve was filed as active;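 also: 0% = uninhibited enzyme and -100% = no enzyme or full thiadiazolimine inhibition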)
Procedure, shortened: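 Screening used highly purified human pyruvate kinase M2 under submaximal activity, with PEP at its Km and ADP below Km. After an hour at room temperature, ATP was read by luciferase luminescence.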

[16] = target: Pyruvate kinase (Leishmania mexicana) (UniProt Q27686); assay: qHTS Validation Assay for Activators of Leishmania Mexicana Pyruvate Kinase (AID 959)
Procedure, shortened: (§1)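 Luminescent ATP detection (PKLight) after a 1 h room-temperature reaction of 0.2 nM LmPYK E451W mutant with 0.5 mM PEP and 0.1 mM ADP at pH 7.2. Activity is normalized to DMSO-only control wells.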

[17] = target: Muscarinic acetylcholine receptor M1 (Rattus norvegicus) (UniProt P08482); assay: qHTS Assay for Antagonists of Acetylcholine Muscarinic M1 Receptor: Kinetic Measurement of Intracellular Calcium Response (AID 943);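 also: Fluo-4 calcium signal as peak divided by basal fluorescence over 4 min; series mostly up to about 35 µM; nearly all actives have a fitted effect of over 75% in size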
Procedure, shortened: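 Quantitative HTS in CHO-M1 (rat receptor) cells: 10 min compound exposure ahead of 100 nM carbachol, Fluo-4 fluorescence followed 4 min, value expressed as peak-to-basal ratio.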

[18] = target: Pyruvate kinase (Leishmania mexicana) (UniProt Q27686); assay: qHTS Validation Assay for Inhibitors of Leishmania Mexicana Pyruvate Kinase (AID 945);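 also: 0% = DMSO only neutral control wells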
Procedure, shortened: as §1

[19] = qHTS Assay for Identification of Small Molecule Antagonists for NFkB Signaling Pathway (AID 895; active = well fitted inhibition curve with a large enough effect in the signal ratio, with a control signal flat, not every such curve was filed as active; the % refers to the signal ratio; also: potency is read from the fitted curve at half-maximal effect)
Procedure, shortened: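 NFkB-bla ME-180 cervical carcinoma cells with beta-lactamase reporter under NFkB response element; compounds added, then TNF alpha at 10 pM final (EC50), 5 h at 37 C. LiveBLAzer substrate 2 h, room temperature; emission 460/530 nm at 405 nm excitation.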

[20] = qHTS Assay for Identification of Small Molecule Antagonists for Thrombopoietin (TPO) Signaling Pathway (AID 918); settings: TPO-dependent cell signaling reporter, antagonist mode; also: potency is read from the fitted curve at half-maximal effect; nearly all actives have a fitted effect of over 60% in size
Procedure, shortened: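 Antagonist mode at EC50 TPO (26 pM) in IL-3-free medium; murine Ba/F3 cells with human TPO receptor and GPIIb-promoter luciferase, 24 hrs at 37 C before luminescent detection.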

Sequence of Pyruvate kinase PKM (Homo sapiens) (P14618 whole entry, looked up): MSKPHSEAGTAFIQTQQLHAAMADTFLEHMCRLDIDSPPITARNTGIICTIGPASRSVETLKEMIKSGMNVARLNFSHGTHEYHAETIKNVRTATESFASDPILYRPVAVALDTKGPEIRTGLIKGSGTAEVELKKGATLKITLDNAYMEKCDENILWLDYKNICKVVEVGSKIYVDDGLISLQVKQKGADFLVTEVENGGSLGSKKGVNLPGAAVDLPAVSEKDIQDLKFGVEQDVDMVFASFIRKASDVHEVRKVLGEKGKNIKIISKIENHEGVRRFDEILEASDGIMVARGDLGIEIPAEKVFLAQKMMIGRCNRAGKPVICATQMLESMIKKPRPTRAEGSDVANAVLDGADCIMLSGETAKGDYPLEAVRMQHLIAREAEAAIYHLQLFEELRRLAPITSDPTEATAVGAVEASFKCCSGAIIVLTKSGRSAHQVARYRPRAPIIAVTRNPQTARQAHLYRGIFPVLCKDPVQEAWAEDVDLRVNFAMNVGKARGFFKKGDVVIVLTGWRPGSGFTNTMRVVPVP
Sequence of Pyruvate kinase (Leishmania mexicana) (Q27686 2-499 E452W): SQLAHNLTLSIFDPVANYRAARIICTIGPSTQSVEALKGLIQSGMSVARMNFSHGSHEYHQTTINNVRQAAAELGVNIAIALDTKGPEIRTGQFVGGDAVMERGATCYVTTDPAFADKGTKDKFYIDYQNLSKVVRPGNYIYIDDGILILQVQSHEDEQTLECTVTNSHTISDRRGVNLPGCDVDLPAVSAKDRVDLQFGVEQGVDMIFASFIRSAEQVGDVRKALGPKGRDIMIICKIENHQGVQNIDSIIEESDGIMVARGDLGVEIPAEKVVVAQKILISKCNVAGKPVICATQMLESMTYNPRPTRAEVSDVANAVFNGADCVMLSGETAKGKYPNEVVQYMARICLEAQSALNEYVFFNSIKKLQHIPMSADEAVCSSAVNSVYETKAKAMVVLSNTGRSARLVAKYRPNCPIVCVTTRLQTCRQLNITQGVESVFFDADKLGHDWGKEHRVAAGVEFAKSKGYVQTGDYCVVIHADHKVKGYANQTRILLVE
Sequence of Cytochrome P450 2C19 (Homo sapiens) (P33261 whole entry, looked up): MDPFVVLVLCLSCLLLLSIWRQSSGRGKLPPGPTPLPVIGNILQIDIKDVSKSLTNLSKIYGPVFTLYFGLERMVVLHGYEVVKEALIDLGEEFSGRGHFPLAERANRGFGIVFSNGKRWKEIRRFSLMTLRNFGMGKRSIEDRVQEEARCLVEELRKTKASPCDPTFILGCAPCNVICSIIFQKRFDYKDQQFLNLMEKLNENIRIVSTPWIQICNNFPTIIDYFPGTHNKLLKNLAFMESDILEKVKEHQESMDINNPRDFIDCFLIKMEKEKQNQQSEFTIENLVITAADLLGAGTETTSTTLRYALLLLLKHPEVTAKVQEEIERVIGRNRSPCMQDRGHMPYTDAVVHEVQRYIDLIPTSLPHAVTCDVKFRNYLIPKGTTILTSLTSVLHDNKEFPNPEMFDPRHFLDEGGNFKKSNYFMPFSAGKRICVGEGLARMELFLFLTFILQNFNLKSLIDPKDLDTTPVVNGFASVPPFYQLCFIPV
Sequence of Muscarinic acetylcholine receptor M1 (Rattus norvegicus) (P08482 whole entry, looked up): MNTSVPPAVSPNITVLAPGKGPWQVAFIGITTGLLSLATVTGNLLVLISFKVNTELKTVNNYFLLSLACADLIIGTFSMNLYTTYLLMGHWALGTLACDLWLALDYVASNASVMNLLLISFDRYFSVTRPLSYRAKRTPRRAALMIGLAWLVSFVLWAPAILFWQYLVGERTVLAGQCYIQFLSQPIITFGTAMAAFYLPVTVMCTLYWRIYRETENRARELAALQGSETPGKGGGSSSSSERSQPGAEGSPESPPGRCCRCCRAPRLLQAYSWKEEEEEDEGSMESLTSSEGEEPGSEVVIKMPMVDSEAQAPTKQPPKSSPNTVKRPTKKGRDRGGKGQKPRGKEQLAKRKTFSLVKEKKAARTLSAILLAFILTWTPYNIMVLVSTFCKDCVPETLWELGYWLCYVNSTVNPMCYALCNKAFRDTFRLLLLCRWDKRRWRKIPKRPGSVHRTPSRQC

O=C1OC(c2ccc(O)cc2)(c2ccc(O)cc2)c2ccccc21
inactive: outcome [1] | Potency [2] | outcome [3] | Potency [4] | Potency [5] | Potency [6] | Potency [8] | Potency [9]
active: Potency [7] 15.8 µM

NC(=NCCCCCCN=C(N)/N=C(\N)Nc1ccc(Cl)cc1)/N=C(\N)Nc1ccc(Cl)cc1
active: Potency [2] 39.8 µM | Potency [4] 50.1 µM | Potency [10] 39.8 µM | Potency [5] 50.1 µM | Potency [6] 15.8 µM | Potency [8] 31.6 µM | Potency [9] 50.1 µM
inactive: outcome [1] | outcome [3]

C=C(CC)C(=O)c1ccc(OCC(=O)O)c(Cl)c1Cl
inactive: outcome [1] | outcome [3] | Potency [10] | Potency [6] | Potency [9]
active: Potency [2] 50.1 µM | Potency [7] 31.6 µM | Potency [8] 50.1 µM

Cc1c(C(N)=O)cc([N+](=O)[O-])cc1[N+](=O)[O-]
inactive: outcome [1] | outcome [3]

COc1c(C)c2c(c(O)c1C/C=C(\C)CCC(=O)O)C(=O)OC2
inactive: Potency [11] | outcome [1] | outcome [3]

CCCCCCc1ccc(O)cc1O
inactive: outcome [1] | Potency [2] | outcome [3] | Potency [4] | Potency [10] | Potency [5] | Potency [6] | Potency [8] | Potency [9]

CN(C)/N=N/c1nc[nH]c1C(N)=O
inactive: outcome [1] | Potency [2] | outcome [3] | Potency [4] | Potency [10] | Potency [5] | Potency [6] | Potency [7] | Potency [8] | Potency [9]

Cc1c(N(C)CS(=O)(=O)O)c(=O)n(-c2ccccc2)n1C
inactive: outcome [1] | activation [12] -4.84% | outcome [3]

Nc1ccc(C(=O)O)cc1
inactive: outcome [1] | Potency [2] | outcome [3] | Potency [4] | Potency [5] | Potency [6] | Potency [7] | Potency [8] | Potency [9]

Oc1c(I)cc(Cl)c2cccnc12
active: Potency [2] 39.8 µM | Potency [7] 31.6 µM
inactive: outcome [1] | outcome [3] | Potency [4]

COc1cc(OC)cc(OC)c1
inactive: outcome [1] | outcome [3]

C[C@@H]1CN(CCCn2c3ccccc3c3ccccc32)C[C@H](C)N1
active: Potency [11] 3.16 µM

CCCCC1=NC2(CCCC2)C(=O)N1Cc1ccc(-c2ccccc2-c2nn[nH]n2)cc1
inactive: outcome [1] | outcome [3]

CC/C(=C(/CC)c1ccc(O)cc1)c1ccc(O)cc1
inactive: outcome [1] | Potency [2] | outcome [3] | Potency [10] | Potency [5] | Potency [6] | Potency [8] | Potency [9]

C=CCc1ccc(O)c(OC)c1
inactive: outcome [1] | Potency [2] | outcome [3] | Potency [4] | Potency [10] | Potency [5] | Potency [6] | Potency [7] | Potency [8] | Potency [9]

CC(C)(C)CC(C)(C)c1ccc(OCCOCC[N+](C)(C)Cc2ccccc2)cc1
active: Potency [2] 20 µM | Potency [5] 50.1 µM
inactive: outcome [1] | outcome [3]

O=C(O)c1cc2cc(Cc3cccnc3)ccc2o1
inactive: outcome [1] | outcome [13] | outcome [3] | Potency [14] | outcome [15] | outcome [16]

C[N+]1(CCCCC[N+]2(C)CCCC2)CCCC1
inactive: outcome [1] | outcome [13] | outcome [3] | outcome [17] | Potency [14] | outcome [18] | outcome [15]

Oc1c(Cl)cc(Cl)cc1Sc1cc(Cl)cc(Cl)c1O
active: Potency [2] 39.8 µM
inactive: outcome [1] | outcome [3] | Potency [4] | Potency [10] | Potency [5] | Potency [6] | Potency [7] | Potency [8] | Potency [9]

O=C(COc1ccc(Cl)cc1)N1CCN(Cc2ccc3c(c2)OCO3)CC1
active: Potency [11] 5.01 µM
inactive: outcome [1] | outcome [3]

C1CCc2nnnn2CC1
inactive: outcome [1] | outcome [13] | outcome [3] | outcome [17] | Potency [14] | outcome [18] | outcome [15]

CCCn1c(=O)[nH]c(=O)c2[nH]cnc21
inactive: Potency [11] | outcome [13] | outcome [18] | outcome [15]

CC(C)NC[C@@H](O)COc1cccc2ccccc12
inactive: outcome [1] | outcome [13] | outcome [3] | Potency [14] | outcome [15]

CC(=O)Oc1ccc(C(c2ccc(OC(C)=O)cc2)c2ccccn2)cc1
inactive: outcome [1] | Potency [2] | outcome [3] | Potency [4] | Potency [10] | Potency [5] | Potency [6] | Potency [7] | Potency [8] | Potency [9]

Oc1ccc(O)cc1
active: Potency [19] 10 µM | Potency [20] 12.6 µM | Potency [2] 25.1 µM | Potency [5] 31.6 µM | Potency [7] 12.6 µM | Potency [8] 12.6 µM | Potency [9] 50.1 µM
inactive: Potency [11] | outcome [3] | outcome [17] | outcome [18] | outcome [15]
